Assay results as given in PubChem BioAssay AID1159580 (chemical genetic matrix, 2015).
Several values for one entry are separate records, joined by “and”; a condition that tells them apart may be missing. Identical values can stand only once. The whole screen tested about 5,500 compounds, of which about 2,000 (36%) were called active. Inconclusive results (about 18%) are left out. This is one part of the list. A number with no mark means an inactive call. Rule as the data show it: active = normalized growth mostly below about 0.91 (no sharp cut-off); inconclusive = no clear call, values can overlap the other calls; inactive = mostly above about 0.92.

Experiment: chemical genetic growth profiling, strain panel (AID 1159580);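 also: tested at 20 µM; growth read once vehicle control cultures reached saturation at 30 °C; 1 = growth at the plate median or of vehicle wells; lower values mean less growth of the strain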
Conditions: growth OD

O=C(O/N=C1/CCCc2[nH]c3ccccc3c21)c1ccc(Cl)cc1Cl
normalized growth (S. cerevisiae deletion strains, locus YAL013W, strain DEP1, active compounds read low): 0.906 (active)
normalized growth (S. cerevisiae deletion strains, locus YAR019C, strain CDC15, active compounds read low): 0.982
normalized growth (S. cerevisiae deletion strains, locus YBL105C, strain PKC1, active compounds read low): 0.984
normalized growth (S. cerevisiae deletion strains, locus YBR135W, strain CKS1, active compounds read low): 0.974
normalized growth (S. cerevisiae deletion strains, locus YBR136W, strain MEC1, active compounds read low): 0.975
normalized growth (S. cerevisiae deletion strains, locus YBR160W, strain CDC28, active compounds read low): 0.98
normalized growth (S. cerevisiae deletion strains, locus YBR229C, strain ROT2, active compounds read low): 0.97
normalized growth (S. cerevisiae deletion strains, locus YCL061C, strain MRC1, active compounds read low): 0.923
normalized growth (S. cerevisiae deletion strains, locus YDL017W, strain CDC7, active compounds read low): 0.974
normalized growth (S. cerevisiae deletion strains, locus YDL028C, strain MPS1, active compounds read low): 0.972
normalized growth (S. cerevisiae deletion strains, locus YDL101C, strain DUN1, active compounds read low): 0.989 and 1
normalized growth (S. cerevisiae deletion strains, locus YDL108W, strain KIN28, active compounds read low): 0.972
normalized growth (S. cerevisiae deletion strains, locus YDL132W, strain cdc53, active compounds read low): 0.976
normalized growth (S. cerevisiae deletion strains, locus YDL134C, strain PPH21, active compounds read low): 0.968
normalized growth (S. cerevisiae deletion strains, locus YDL214C, strain PRR2, active compounds read low): 0.917
normalized growth (S. cerevisiae deletion strains, locus YDR052C, strain DBF4, active compounds read low): 0.985
normalized growth (S. cerevisiae deletion strains, locus YDR054C, strain cdc34, active compounds read low): 0.984
normalized growth (S. cerevisiae deletion strains, locus YDR150W, strain NUM1, active compounds read low): 0.943
normalized growth (S. cerevisiae deletion strains, locus YDR226W, strain ADK1, active compounds read low): 0.96
normalized growth (S. cerevisiae deletion strains, locus YDR477W, strain SNF1, active compounds read low): 0.91
normalized growth (S. cerevisiae deletion strains, locus YEL061C, strain CIN8, active compounds read low): 0.917
normalized growth (S. cerevisiae deletion strains, locus YER123W, strain YCK3, active compounds read low): 0.917
normalized growth (S. cerevisiae deletion strains, locus YER133W, strain GLC7, active compounds read low): 0.91
normalized growth (S. cerevisiae deletion strains, locus YFL009W, strain cdc4, active compounds read low): 0.971
normalized growth (S. cerevisiae deletion strains, locus YFL029C, strain CAK1, active compounds read low): 0.98
normalized growth (S. cerevisiae deletion strains, locus YFR003C, strain YPI1, active compounds read low): 0.973
normalized growth (S. cerevisiae deletion strains, locus YFR019W, strain FAB1, active compounds read low): 0.95
normalized growth (S. cerevisiae deletion strains, locus YFR028C, strain CDC14, active compounds read low): 0.977
normalized growth (S. cerevisiae deletion strains, locus YGR040W, strain KSS1, active compounds read low): 0.908
normalized growth (S. cerevisiae deletion strains, locus YGR052W, strain FMP48, active compounds read low): 0.897
normalized growth (S. cerevisiae deletion strains, locus YGR078C, strain PAC10, active compounds read low): 0.962
normalized growth (S. cerevisiae deletion strains, locus YGR092W, strain DBF2, active compounds read low): 0.982
normalized growth (S. cerevisiae deletion strains, locus YGR229C, strain SMI1, active compounds read low): 0.993
normalized growth (S. cerevisiae deletion strains, locus YHR030C, strain SLT2, active compounds read low): 0.426 (active) and 0.762 (active)
normalized growth (S. cerevisiae deletion strains, locus YHR079C, strain IRE1, active compounds read low): 0.988
normalized growth (S. cerevisiae deletion strains, locus YHR082C, strain KSP1, active compounds read low): 0.943
normalized growth (S. cerevisiae deletion strains, locus YHR087W, strain rtc3, active compounds read low): 0.982
normalized growth (S. cerevisiae deletion strains, locus YHR205W, strain SCH9, active compounds read low): 0.961
normalized growth (S. cerevisiae deletion strains, locus YIL147C, strain SLN1, active compounds read low): 0.976
normalized growth (S. cerevisiae deletion strains, locus YJL095W, strain BCK1, active compounds read low): 0.935
normalized growth (S. cerevisiae deletion strains, locus YJL128C, strain PBS2, active compounds read low): 0.921
normalized growth (S. cerevisiae deletion strains, locus YJL157C, strain FAR1, active compounds read low): 0.906
normalized growth (S. cerevisiae deletion strains, locus YJR016C, strain ILV3, active compounds read low): 0.964
normalized growth (S. cerevisiae deletion strains, locus YJR043C, strain POL32, active compounds read low): 0.941
normalized growth (S. cerevisiae deletion strains, locus YJR066W, strain TOR1 (second series), active compounds read low): 0.876
normalized growth (S. cerevisiae deletion strains, locus YJR066W, strain TOR1, active compounds read low): 0.987
normalized growth (S. cerevisiae deletion strains, locus YJR075W, strain HOC1, active compounds read low): 0.895
normalized growth (S. cerevisiae deletion strains, locus YKL048C, strain ELM1, active compounds read low): 0.963
normalized growth (S. cerevisiae deletion strains, locus YKL067W, strain YNK1, active compounds read low): 0.946
normalized growth (S. cerevisiae deletion strains, locus YKL101W, strain HSL1, active compounds read low): 0.935
normalized growth (S. cerevisiae deletion strains, locus YKL190W, strain CNB1, active compounds read low): 0.807 (active)
normalized growth (S. cerevisiae deletion strains, locus YKL193C, strain SDS22, active compounds read low): 0.969
normalized growth (S. cerevisiae deletion strains, locus YKL203C, strain TOR2, active compounds read low): 0.958
normalized growth (S. cerevisiae deletion strains, locus YLR039C, strain RIC1, active compounds read low): 0.708 (active)
normalized growth (S. cerevisiae deletion strains, locus YLR058C, strain SHM2 (second series), active compounds read low): 0.971
normalized growth (S. cerevisiae deletion strains, locus YLR085C, strain ARP6, active compounds read low): 0.55 (active)
normalized growth (S. cerevisiae deletion strains, locus YLR113W, strain HOG1, active compounds read low): 0.806 (active)
normalized growth (S. cerevisiae deletion strains, locus YLR133W, strain CKI1, active compounds read low): 0.926
normalized growth (S. cerevisiae deletion strains, locus YLR262C, strain YPT6, active compounds read low): 0.776 (active)
normalized growth (S. cerevisiae deletion strains, locus YLR403W, strain SFP1, active compounds read low): 0.931
normalized growth (S. cerevisiae deletion strains, locus YML070W, strain DAK1, active compounds read low): 0.914
normalized growth (S. cerevisiae deletion strains, locus YML094W, strain GIM5, active compounds read low): 0.822 (active)
normalized growth (S. cerevisiae deletion strains, locus YMR001C, strain CDC5, active compounds read low): 0.977
normalized growth (S. cerevisiae deletion strains, locus YMR205C, strain PFK2 (second series), active compounds read low): 0.935
normalized growth (S. cerevisiae deletion strains, locus YMR219W, strain ESC1, active compounds read low): 1.01
normalized growth (S. cerevisiae deletion strains, locus YMR263W, strain SAP30, active compounds read low): 0.893 (active)
normalized growth (S. cerevisiae deletion strains, locus YMR277W, strain FCP1, active compounds read low): 0.969
normalized growth (S. cerevisiae deletion strains, locus YMR307W, strain GAS1, active compounds read low): 0.461 (active)
normalized growth (S. cerevisiae deletion strains, locus YNL006W, strain LST8, active compounds read low): 0.983
normalized growth (S. cerevisiae deletion strains, locus YNL020C, strain ARK1, active compounds read low): 0.921
normalized growth (S. cerevisiae deletion strains, locus YNL128W, strain TEP1, active compounds read low): 0.972
normalized growth (S. cerevisiae deletion strains, locus YNL153C, strain GIM3, active compounds read low): 0.971
normalized growth (S. cerevisiae deletion strains, locus YNL161W, strain CBK1, active compounds read low): 0.971
normalized growth (S. cerevisiae deletion strains, locus YNL183C, strain NPR1, active compounds read low): 1
normalized growth (S. cerevisiae deletion strains, locus YNL207W, strain RIO2, active compounds read low): 0.976
normalized growth (S. cerevisiae deletion strains, locus YNL222W, strain SSU72, active compounds read low): 0.97
normalized growth (S. cerevisiae deletion strains, locus YNL298W, strain CLA4 (second series), active compounds read low): 0.796 (active)
normalized growth (S. cerevisiae deletion strains, locus YNL307C, strain MCK1 (second series), active compounds read low): 0.937
normalized growth (S. cerevisiae deletion strains, locus YNL322C, strain KRE1, active compounds read low): 0.993
normalized growth (S. cerevisiae deletion strains, locus YNR030W, strain Alg12, active compounds read low): 0.754 (active)
normalized growth (S. cerevisiae deletion strains, locus YOL078W, strain AVO1, active compounds read low): 0.971
normalized growth (S. cerevisiae deletion strains, locus YOL136C, strain PFK27, active compounds read low): 0.917
normalized growth (S. cerevisiae deletion strains, locus YOR061W, strain CKA2, active compounds read low): 0.935
normalized growth (S. cerevisiae deletion strains, locus YOR119C, strain RIO1, active compounds read low): 0.97
normalized growth (S. cerevisiae deletion strains, locus YOR231W, strain MKK1, active compounds read low): 0.939
normalized growth (S. cerevisiae deletion strains, locus YOR329C, strain SCD5, active compounds read low): 0.972
normalized growth (S. cerevisiae deletion strains, locus YPL031C, strain PHO85, active compounds read low): 0.9
normalized growth (S. cerevisiae deletion strains, locus YPL055C, strain LGE1, active compounds read low): 0.733 (active)
normalized growth (S. cerevisiae deletion strains, locus YPL153C, strain RAD53, active compounds read low): 0.918
normalized growth (S. cerevisiae deletion strains, locus YPL204W, strain HRR25, active compounds read low): 0.912
normalized growth (S. cerevisiae deletion strains, locus YPL209C, strain IPL1, active compounds read low): 0.977
normalized growth (S. cerevisiae deletion strains, locus YPL241C, strain CIN2, active compounds read low): 0.843 (active)
normalized growth (S. cerevisiae deletion strains, locus YPL256C, strain CLN2, active compounds read low): 0.882
normalized growth (S. cerevisiae deletion strains, locus YPR025C, strain CCL1, active compounds read low): 0.979
normalized growth (S. cerevisiae deletion strains, locus YPR106W, strain ISR1, active compounds read low): 0.979
normalized growth (S. cerevisiae deletion strains, locus YPR111W, strain DBF20, active compounds read low): 0.972
normalized growth (S. cerevisiae deletion strains, locus YPR135W, strain CTF4, active compounds read low): 0.681
normalized growth (S. cerevisiae deletion strains, strain NNK1, active compounds read low): 0.975
normalized growth (S. cerevisiae deletion strains, strain TSCII, active compounds read low): 0.972
normalized growth (S. cerevisiae strains, strain wild type, active compounds read low): 0.874 (active)
